These results are taken from article PMC13494018.

The experiment addresses VTCN1, Q7Z7D3.

Unmarked numbers belong to inactive results. No rule for the calls is given here.

VTCN1, Q7Z7D3, sequence (Q7Z7D3 whole entry): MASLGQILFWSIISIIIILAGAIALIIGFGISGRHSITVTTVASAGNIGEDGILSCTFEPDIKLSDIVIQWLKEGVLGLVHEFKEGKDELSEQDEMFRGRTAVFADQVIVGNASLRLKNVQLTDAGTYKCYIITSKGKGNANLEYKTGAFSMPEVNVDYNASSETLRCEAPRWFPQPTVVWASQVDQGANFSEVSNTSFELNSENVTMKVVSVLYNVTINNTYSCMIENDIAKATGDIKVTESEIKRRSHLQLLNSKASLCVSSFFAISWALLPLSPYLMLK

B1: design_609_7ee6ce64-4629-41e8-bcb4-ba0da017284d_2085_dldesign_0_cycle1_af2pred (protein)
chain: LEEKLKELRALAKEAAEKAKEEGATKTANLLLKGVEASPLKAVGYVLVAADLLKASEKLKPWAEKLEKAAEEV
Take B1: the “binding in a display sort” value was “not found”.

B2: design_609_7ee6ce64-4629-41e8-bcb4-ba0da017284d_2438_dldesign_0_cycle1_af2pred (protein)
chain: MKEEMIKEAKKLMEEGKKKFEEAVKLPASEAAEASKLMHEGHELLTEAAWLAKKAGDEELAKEAKKARKEAVKKGKEAQAASAAA
For B2, the “binding in a display sort” value was “not found”.

B3: design_609_7ee6ce64-4629-41e8-bcb4-ba0da017284d_2350_dldesign_0_cycle1_af2pred (protein)
chain: SEKKLKAQKEALKLVEEVAKYAEEDPETAPKFGKEKAEEAYKYALELGLSEEEAEKLRKTTLRLVEAEIRGAKLVAEKRKKALE
As for B3, the “binding in a display sort” value was “not found”.

B4: design_609_7ee6ce64-4629-41e8-bcb4-ba0da017284d_2306_dldesign_0_cycle1_af2pred (protein)
chain: LSENEKLKKAADYTSKAAKLAAEAAKKYKLPPEAVKKAQEAINLLFSSTDKETAEKAVELAKEAAKYMPESVAKKFLELVEKAAEYWS
Regarding B4, the “binding in a display sort” value was “not found”.

B5: design_609_7ee6ce64-4629-41e8-bcb4-ba0da017284d_2287_dldesign_0_cycle1_af2pred (protein)
chain: SDLEATELQIKAARLVAEAKRALAELTPEEGLARAKELFAEAEKAVKAAAKLLSPEAGKALVAALKERSAAILAEAEKAAAA
With B5, the “binding in a display sort” value is “not found”.

B6: design_609_7ee6ce64-4629-41e8-bcb4-ba0da017284d_2235_dldesign_0_cycle1_af2pred (protein)
chain: MKAKEEAEKKVEEVVEKGEKKVEEMKGLTAEEAEKVRNEIILEGQEVAAEAKKVDPEVGKKGFEKFRKVGEKAEKAVEEVK
For B6, the “binding in a display sort” value is “not found”.

B7: design_609_7ee6ce64-4629-41e8-bcb4-ba0da017284d_2421_dldesign_0_cycle1_af2pred (protein)
chain: AAKEEVEKKAEEVIKKLKEIGEKDPNAKELTDDLIKTLKKEVEKYKDDPEKAKKAVDKAEKTADSLEEAVKY
On to B7, for which the “binding in a display sort” value is “not found”.

B8: design_609_7ee6ce64-4629-41e8-bcb4-ba0da017284d_2408_dldesign_0_cycle1_af2pred (protein)
chain: SSAAEEAAKKVEETAKKIKEEGLPEEEAKKLLSEALLLVADHDSPELAERALKAFEELSKYYPGAAKAAKILKRRLEALKKN
On to B8, for which the “binding in a display sort” value was “not found”.

B9: design_609_7ee6ce64-4629-41e8-bcb4-ba0da017284d_2471_dldesign_0_cycle1_af2pred (protein)
chain: MEALKARGDLDVVADQATQIAKLAAEHPELAELGKRAAELAARAKAAQAGDPEETIKKAKELRAERRELVAETKKRLAAL
On to B9, for which the “binding in a display sort” value is “not found”.

B10: design_609_7ee6ce64-4629-41e8-bcb4-ba0da017284d_2409_dldesign_0_cycle1_af2pred (protein)
chain: SMEEEELRKKADEVAEKAAKIAEEADPELGKKFRERAEKAKKDPVDAYAYYVAQAAKSGGIILEKLGKEEEGKKLKELGKELEKALEE
As for B10, the “binding in a display sort” value is “not found”.

B11: design_609_7ee6ce64-4629-41e8-bcb4-ba0da017284d_2406_dldesign_0_cycle1_af2pred (protein)
chain: ETEKKIKYLKEALYYLHLAIESAKLGSPPEAARRFVEIGIKKALEGDEEVGKELEKLLKELSPEEAAEAGAKLVEERIKELE
On to B11, for which the “binding in a display sort” value is “not found”.
